In PubChem BioAssay AID1159580 (chemical genetic matrix, 2015):
Out of some 5,500 compounds screened, about 2,000 (36%) were called active. Another 18% or so got no clear call; they are omitted. Rule as the data show it: active = normalized growth mostly below about 0.91 (no sharp cut-off); inconclusive = no clear call, values can overlap the other calls; inactive = mostly above about 0.92. The list shows a part of the results.

Experiment: chemical genetic growth profiling, strain panel (AID 1159580);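 also: tested at 20 µM; growth read once vehicle control cultures reached saturation at 30 °C; 1 = growth at the plate median or of vehicle wells; lower values mean less growth of the strain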
Details: S. cerevisiae deletion strains, growth OD
[1] = locus YGR078C, strain PAC10, active compounds read low
[2] = locus YHR030C, strain SLT2, active compounds read low
[3] = locus YJR075W, strain HOC1, active compounds read low
[4] = locus YNL153C, strain GIM3, active compounds read low
[5] = locus YNL322C, strain KRE1, active compounds read low
[6] = locus YPL241C, strain CIN2, active compounds read low

Measured: normalized growth

Cc1cccc(C)c1N=C1SCCS1
inactive: locus YAL013W, strain DEP1, active compounds read low 1 | locus YBR229C, strain ROT2, active compounds read low 0.99 | locus YCL061C, strain MRC1, active compounds read low 0.982 | locus YDL101C, strain DUN1, active compounds read low 0.986 | locus YDL134C, strain PPH21, active compounds read low 1.02 | locus YDR150W, strain NUM1, active compounds read low 0.902 | locus YEL061C, strain CIN8, active compounds read low 1.01 | [1] 0.99 | locus YGR229C, strain SMI1, active compounds read low 0.997 | [2] 0.929 | locus YHR087W, strain rtc3, active compounds read low 0.988 | locus YJR043C, strain POL32, active compounds read low 0.995 | [3] 0.996 | locus YKL190W, strain CNB1, active compounds read low 1 | locus YLR039C, strain RIC1, active compounds read low 0.941 | locus YLR058C, strain SHM2 (second series), active compounds read low 0.996 | locus YLR085C, strain ARP6, active compounds read low 0.99 | locus YLR262C, strain YPT6, active compounds read low 0.978 | locus YML094W, strain GIM5, active compounds read low 0.978 | locus YMR219W, strain ESC1, active compounds read low 0.996 | locus YMR263W, strain SAP30, active compounds read low 0.934 | locus YMR307W, strain GAS1, active compounds read low 0.93 | locus YNL128W, strain TEP1, active compounds read low 1 | [4] 0.966 | locus YNL298W, strain CLA4 (second series), active compounds read low 0.99 | [5] 0.988 | locus YNR030W, strain Alg12, active compounds read low 1 | locus YPL055C, strain LGE1, active compounds read low 0.906 | [6] 0.865 | locus YPR135W, strain CTF4, active compounds read low 0.887

CN(C)CCC(c1ccc(Cl)cc1)c1ccccn1 (stereo unspecified)
inactive: locus YAL040C, strain CLN3, active compounds read low 0.987 | locus YCL061C, strain MRC1 (second series), active compounds read low 0.999 | locus YDR363W, strain ESC2, active compounds read low 0.993 | locus YER002W, strain NOP16, active compounds read low 0.987 | [1] 1.01 | [2] 0.962 | locus YHR079C, strain IRE1, active compounds read low 0.97 | locus YJL095W, strain BCK1, active compounds read low 0.999 | locus YJR066W, strain TOR1, active compounds read low 0.927 | [3] 0.991 | locus YLR113W, strain HOG1, active compounds read low 1.01 | [4] 0.998 | locus YNL175C, strain NOP13, active compounds read low 1 | locus YNL183C, strain NPR1, active compounds read low 0.941 | locus YNL197C, strain WHI3, active compounds read low 1.03 | locus YNL224C, strain SQS1, active compounds read low 1.01 | [5] 0.992 | locus YOR083W, strain WHI5 (second series), active compounds read low 1.01 | locus YOR231W, strain MKK1, active compounds read low 0.971 | [6] 0.998 | locus YPL256C, strain CLN2, active compounds read low 0.94
